Sampled rows, rich in hits. Any-hit rate of the full collection: about 3.2%.
Mtb bLac sens = beta-lactam sensitization of Mtb H37Rv; inhibition, % at 25 µM; 330,000 tested, 0.27% active; M. tuberculosis H37Rv growth with meropenem, percent inhibition; call rule not given here;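 further: growth measured after seven days incubation then overnight dye step; 0% = bacteria only wells and 100% = bacteria with antibiotic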
SSB-PriA inh = blocks PriA binding to SSB C-terminal tail | 430,000 tested, 0.6% active | inhibition, % at 33 µM | AlphaScreen SSBct-PriA binding, biotinylated peptide | AID 1272365; in the data active means inhibition mostly above about 37%, no sharp cut-off; inactive means mostly below about 20%;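 further: plate controls were negative control peptide for no effect and reference peptide for full effect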
Mtb UGM inh = blocks M. tuberculosis UGM enzyme. inhibition, % at 10 µM. 320,000 tested, 0.06% active. purified UGM, fluorescence polarization probe displacement. P9WIQ1; in the data active means inhibition above about 10%, passing the limit was not always enough
Target sequence (P9WIQ1 whole entry, looked up): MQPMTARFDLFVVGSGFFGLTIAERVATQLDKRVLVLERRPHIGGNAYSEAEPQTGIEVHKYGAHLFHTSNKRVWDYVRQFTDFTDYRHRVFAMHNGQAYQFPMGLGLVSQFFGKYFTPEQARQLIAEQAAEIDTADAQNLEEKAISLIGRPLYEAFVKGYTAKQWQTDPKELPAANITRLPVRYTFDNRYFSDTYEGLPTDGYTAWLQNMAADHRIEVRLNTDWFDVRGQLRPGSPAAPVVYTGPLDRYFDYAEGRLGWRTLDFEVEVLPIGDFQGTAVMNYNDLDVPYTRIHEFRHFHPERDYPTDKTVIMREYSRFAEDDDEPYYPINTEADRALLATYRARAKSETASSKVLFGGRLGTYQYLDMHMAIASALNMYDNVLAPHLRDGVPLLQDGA
Rv3671c protease = inhibitors of M. tuberculosis serine protease Rv3671c; P9WHR9; inhibition, % at 5.96 µM; 320,000 tested, 0.048% active; in the data active means inhibition above about 38%;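 further: extracellular domain of Rv3671c used as enzyme; 0% = enzyme with DMSO and 100% = no enzyme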
FBA Mtb inh = inhibitors of M. tuberculosis fructose-bisphosphate aldolase. P9WQA3. purified M. tuberculosis FBA, fluorescence read-out. inhibition, % at 1 µM. 360,000 tested, 2.3% active. AID 588726;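 further: 0% = vehicle and 100% = reference inhibitor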
GDH-TPI counter-1 = counter-screen for M. tuberculosis FBA inhibitors: GDH-TPI coupled enzymes; GDH-TPI coupled enzyme counterscreen, NADH absorbance; inhibition, % at 4.8 µM; 360,000 tested, 1.2% active; AID 588335; in the data active means inhibition above about 30%;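 further: 0% = DMSO wells and 100% = wells lacking the enzyme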
Mtb FBA inh conf = confirmation of M. tuberculosis fructose-bisphosphate aldolase inhibitors | shares compounds with FBA Mtb inh | purified M. tuberculosis FBA, fluorescence read-out | inhibition, % at 1 µM | 5,600 tested, 78% active | AID 651616;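 further: 0% = vehicle wells and 100% = reference inhibitor wells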
GDH-TPI counter-2 = counter-screen for M. tuberculosis FBA inhibitors: GDH-TPI coupled enzyme inhibition. shares compounds with FBA Mtb inh. GDH-TPI coupled enzyme counterscreen, fluorescence. inhibition, % at 1 µM. 5,600 tested, 81% active. AID 652141; in the data active means inhibition above about 10%
* = called active by the depositor; . = no result given; + = active, no number. Unless noted, no stated cut-off is given here; in the data, active means inhibition above about 27%; inactive means the rest.

SMILES	Mtb bLac sens	SSB-PriA inh	Mtb UGM inh	Rv3671c protease	FBA Mtb inh	GDH-TPI counter-1	Mtb FBA inh conf	GDH-TPI counter-2
CCOc1ccccc1C(=O)N1CCC[C@H](Cc2nc(-c3ccsc3)no2)C1	.	5.0	.	.	.	.	.	.
O=C(CCS(=O)(=O)c1ccc(Br)cc1)N1CCN(c2ccccc2)CC1	-5.0	-4.0	0.4	1.0	73.2*	5.9	68.8*	62.4*
OCCNc1nc(-c2ccccc2)c2cc(Cl)ccc2n1	15.4	-36.0	1.1	1.2	39.1*	7.5	122.5*	104.4*
OCCN(CCO)c1ccc(C(c2ccc(Cl)cc2)c2ccc(N(CCO)CCO)cc2Cl)c(Cl)c1	4.7	10.5	-2.6	14.6	-0.8	-3.0	.	.
CCOC(=O)c1ccc(/C=C2\c3ccccc3C(=O)N2c2ccccc2)cc1F	81.4	6.8	0.3	-5.3	4.6	10.0	.	.
CCCN1C(=O)c2ccccc2NC1c1ccc(Br)cc1 (stereo not drawn)	-4.4	-2.0	1.1	3.9	68.4*	13.3	68.0*	59.5*
COc1ccccc1N1C(=O)c2ccccc2NC1c1cc(OC)c(OC)c(OC)c1 (stereo not drawn)	-4.1	-1.5	0.1	-7.7	55.0*	15.4	96.1*	64.7*
Cc1[nH]n(-c2ccccc2)c(=O)c1-c1ccccc1	-2.0	2.3	0.8	-9.9	1.2	5.1	.	.
COc1ccc(-c2csc(NC(=O)c3ccccc3NS(=O)(=O)c3ccc(F)c(F)c3)n2)cc1	-5.3	8.2	0.8	1.3	2.9	14.7	.	.
CSc1ccc(NC(=O)C2CCN(S(C)(=O)=O)CC2)cc1	.	8.0	.	.	.	.	.	.
COc1cc2c(cc1OC)C(C)N(C(=O)c1cc3c(s1)-c1c(C)cccc1OC3)CC2 (stereo not drawn)	46.3	-2.4	1.7	-8.1	30.6*	11.9	138.6*	97.0*
Cc1coc2c(C)c3oc(=O)c(CCC(=O)N4CC5C[C@H](C4)Cn4c5cccc4=O)c(C)c3cc12	.	-1.6	.	.	.	.	.	.
CCOc1ccc(-c2cc(C(=O)O)[nH]n2)cc1	.	-9.0	.	.	.	.	.	.
CCOC(=O)c1cc2cc(OC)ccc2[nH]1	-7.1	-1.7	1.1	-2.8	41.5*	5.3	45.0*	42.0*
CCOC(=O)C1CCCN(C(=O)c2ccc3nc(-c4ccccc4)c(-c4ccccc4)nc3c2)C1 (stereo not drawn)	7.8	-5.0	1.8	-2.4	36.2*	29.3	4.3	5.6
CCC(=O)Nc1nc(-c2ccccn2)cs1	.	18.0	.	.	.	.	.	.
COC(=O)c1ccc2ccn(CC(=O)NC3CCCCC3)c2c1	-1.1	-5.1	-2.2	-5.9	70.5*	1.9	-2.9	-1.0
COc1ccc(-n2nc3ccc(N)cc3n2)cc1	.	.	.	.	56.1*	15.9	53.9*	40.9*
COc1ccc(CC(=O)NCc2ccccc2)cc1	3.7	-9.9	-1.2	0.1	-0.8	-5.7	.	.
COc1ccc(-c2cc3ccccc3n2CC(O)CN2CCN(CCO)CC2)cc1 (stereo not drawn)	1.1	6.5	0.3	3.0	32.6*	3.4	-7.5	-4.6
CCCCn1nc2cc(C(=O)NC3CCc4ccccc43)ccc2c1OCC (stereo not drawn)	-0.3	-6.1	-2.5	2.4	53.1*	-3.5	+	+
Nc1ccc(C(=O)/C=C/c2ccc(Br)o2)cc1	.	19.0	.	.	.	.	.	.
CCn1c(C)c(C(C)=O)c(N2CCN(c3ccccc3)CC2)nc1=S	-15.5	3.1	1.3	-0.9	-3.4	-2.5	.	.
CCO[C@@H]1c2c(ccc3ccc(=O)oc23)OC(C)(C)[C@@H]1O	-0.4	0.2	-0.1	-1.1	56.9*	20.4	55.9*	40.0*
Cc1cccc(Nc2ccc(C(=O)O)cc2[N+](=O)[O-])c1	.	7.0	.	.	.	.	.	.
O=C1NCCN1C(=O)Nc1ccc2c(c1)N(C(=O)c1cccs1)CC2	.	0.0	.	.	.	.	.	.
O=C(O)/C(=C\c1ccc(Cl)cc1)c1ccc(S(=O)(=O)N2CCCC2)s1	1.7	-17.0	5.6	7.9	1.7	7.6	.	.
O=C(CC(=O)c1ccccc1)c1ccccc1	.	-35.8	.	.	5.7	23.8	.	.
O=C(Nc1nc(CN2CCc3ccccc3C2)cs1)c1ccc(Br)o1	.	6.0	.	.	.	.	.	.
